The results in this text go back to ChEMBL document CHEMBL3988442, “University of Dundee, Small-Polar-MMV Screening Library” (2021).

Test [1] concerns the target T1, Aspartate--tRNA(Asp/Asn) ligase (Mycobacterium tuberculosis (strain ATCC 25618 / H37Rv)) (UniProt P9WFW3). Note: in the data most compounds retested in dose-response had high values.
T1 sequence (whole entry): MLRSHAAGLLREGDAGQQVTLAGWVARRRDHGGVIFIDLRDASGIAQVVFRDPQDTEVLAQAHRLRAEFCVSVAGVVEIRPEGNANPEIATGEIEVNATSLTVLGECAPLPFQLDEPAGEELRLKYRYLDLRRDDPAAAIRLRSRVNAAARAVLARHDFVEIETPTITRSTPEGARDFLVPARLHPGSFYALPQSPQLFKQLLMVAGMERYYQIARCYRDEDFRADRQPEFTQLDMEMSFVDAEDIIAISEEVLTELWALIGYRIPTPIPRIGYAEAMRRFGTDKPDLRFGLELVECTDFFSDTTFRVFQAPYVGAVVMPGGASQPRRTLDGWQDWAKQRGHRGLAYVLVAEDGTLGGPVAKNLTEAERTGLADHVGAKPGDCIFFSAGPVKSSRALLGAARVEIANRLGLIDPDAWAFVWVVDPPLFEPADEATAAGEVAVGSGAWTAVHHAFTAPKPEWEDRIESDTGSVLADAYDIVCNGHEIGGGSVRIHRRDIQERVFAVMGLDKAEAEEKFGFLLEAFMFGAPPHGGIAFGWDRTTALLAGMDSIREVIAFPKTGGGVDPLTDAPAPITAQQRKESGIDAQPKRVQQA
The experiment in a line: Assay for Asp RNA synthetase-1 from Mycobacterium tuberculosis. As to conditions: 30 µM. The format is functional. More on the design: scale not given: direction of the effect not stated beside the values.

In test [2] the target is Shiga toxin 2 (Escherichia coli O157:H7) (UniProt P09385+P09386). The test can be described thus: E. coli 0.157:H7 Shiga Toxin SOP - stx2 screening assay. The format is functional. On the set-up: scale not given: direction of the effect not stated beside the values. The settings on record: 30 µM.

Take `Cc1nc(C)c(C(=O)N2CCC(Nc3cccnc3)CC2)s1`: the results for the Percent Effect in test [1] and in test [2] were 16.8% and -45.8%, respectively.

Turning to `CCc1nc(C2CCCN(C(=O)c3ccc4[nH]nnc4c3)C2)no1` (configuration not stated), the Percent Effect in test [1] was 2.74%; in test [2] it was 14.5%.

For the molecule `COCCNC(=O)c1cc2c(s1)CCN2C(=O)c1ccccc1`, the figures for the Percent Effect in test [1] and in test [2] were 0.0582% and -56.3%, respectively.

In the case of `CCN(CC)CCNC(=O)c1nn(CC)cc1Cl`, the Percent Effect in test [1] is -6.16%; in test [2], -57%.

In the case of `c1nc2c(c(C3CC3)n1)CCN(CC1CCOC1)CC2` (configuration not stated), the Percent Effect was 3.35% in test [1] and -6.27% in test [2].

Turning to `Cc1nc(C)n(CC2CCCN2Cc2nc(C3CC3)no2)n1` (configuration not stated), the Percent Effect was 0.278% in test [1] and -16.4% in test [2].

For the molecule `CCn1nc2c(cc1=O)CN(Cc1nc(-c3ccccn3)no1)CC2`, the Percent Effect in test [1] is 29%; in test [2], -43.5%.

On to `Cc1cc(C)c(CNC(=O)N(C)CC2CCCCO2)c(=O)[nH]1` (configuration not stated), for which the Percent Effect in test [1] came out at 2.7%; in test [2] it was 28.8%.

For the molecule `Cn1cnc2c1CCN(CCS(=O)(=O)c1ccccc1)C2`, the Percent Effect is -1.69% in test [1] and 0.397% in test [2].

Consider `CC(C)N1CCCC(CCCc2ccccn2)(C(=O)O)C1` (configuration not stated), for which the Percent Effect turned out to be 1.98% in test [1] and 9.97% in test [2].

As for `COc1ccc(C(=O)NCCc2nnc3ccccn23)c(OC)c1`, the Percent Effect was 3.2% in test [1] and -5.45% in test [2].

As to `CCC(CC)C(CNC(=O)Nc1ccc(C)cc1)N1CCOCC1` (configuration not stated), the Percent Effect was -1.91% in test [1] and -3.64% in test [2].

Turning to `Cc1nc(C)n(CC2CCCN(c3ncnc4[nH]ccc34)C2)n1` (configuration not stated), the Percent Effect was -1.82% in test [1] and 2.99% in test [2].

For the molecule `O=C(CCN1CCC(C(=O)c2cc(F)ccc2F)CC1)NC1CC1`, the Percent Effect in test [1] was 1.41%; in test [2], -24.2%.

Take `Cc1cc(C(=O)N2Cc3ccccc3OC3(CCOCC3)C2)nc(N)n1`: the Percent Effect in test [1] was found to be 0.67%; in test [2], 3.58%.

As for `O=C(Cc1cccc(F)c1)NCCNCc1cccc(O)c1`, the Percent Effect in test [1] was 4.95%; in test [2] it was -12.7%.

Consider `Cc1cc(N(C)Cc2noc(C)n2)n2nc(C)c(C)c2n1`, for which the Percent Effect was -0.251% in test [1] and -8.78% in test [2].

With `Cc1cc(C(=O)N2CCCCC2C)ccc1NCC(=O)N1CCOCC1` (configuration not stated), the Percent Effect was -12.3% in test [1] and -49.1% in test [2].

As for `CNS(=O)(=O)c1ccc(CNC(=O)NCC2CCOC2)cc1` (configuration not stated), the results for the Percent Effect in test [1] and in test [2] were -4.9% and 25.4%, respectively.

Regarding `COc1c(CNC2CCc3cc(F)ccc32)c(C)nn1C` (configuration not stated), the results for the Percent Effect in test [1] and in test [2] were -5.95% and 7.74%, respectively.

On to `Cn1cnnc1S(=O)(=O)C1CCN(S(=O)(=O)c2ccc(F)c(Cl)c2)CC1`, for which the results for the Percent Effect in test [1] and in test [2] were 2.04% and -2.86%, respectively.

Regarding `O=C(CSC1CCc2ccccc2NC1=O)NCCO` (configuration not stated), the Percent Effect in test [1] was 0.805%; in test [2] it was -11.3%.

As to `O=C(c1ccnnc1)N1C[C@@H]2CC[C@H](Oc3cccc(F)c3)[C@@H]2C1`, the Percent Effect in test [1] is 3.77%; in test [2], -5.52%.

`O=C(Cc1ccccc1F)N1CCN(C(=O)c2cccc(F)c2)CC1`: the results for the Percent Effect in test [1] and in test [2] were 23.6% and -39.5%, respectively.

As for `O=C(N[C@@H]1CN(Cc2ccc3c(c2)OCO3)[C@@H]2CCCO[C@@H]21)C1CC1`, the values for the Percent Effect in test [1] and in test [2] were 5.97% and 9.3%, respectively.

Turning to `CCN(CC)C(=O)Nc1cc2c(cc1SC)OCCO2`, the Percent Effect in test [1] is -1.51%; in test [2], 12%.

`CN(Cc1ccccn1)C(=O)[C@]12COC[C@H]1CN(Cc1cnn(C)c1)C2`: the values for the Percent Effect in test [1] and in test [2] were -0.844% and -6.88%, respectively.

For `Cc1cccc(COC[C@]23COC[C@H]2CN(C(=O)c2ccsc2)C3)n1`, the Percent Effect was determined as 1.56% in test [1] and 7.59% in test [2].

On to `O=C(CCNC(=O)c1ccoc1)NCc1ccccc1F`, for which the Percent Effect was 1.27% in test [1] and 11.5% in test [2].

In the case of `CN(C)c1ccc(NC(=O)NCc2ccccn2)cn1`, the Percent Effect in test [1] is 3.94%; in test [2] it was -60.4%.

Consider `CC(C)CN1C[C@@H]2CN(C(=O)[C@H]3CCCO3)C[C@@H]2C1=O`, for which the Percent Effect in test [1] was 1.02%; in test [2], -18.1%.

On to `CC(O)CN(CC(=O)NC(=O)NC1CC1)c1ccccc1` (configuration not stated), for which the Percent Effect in test [1] is -1.82%; in test [2] it was 4.59%.

Turning to `CNc1snc(C)c1C(=O)N1CCCC(n2ccnc2C(C)C)C1` (configuration not stated), the Percent Effect came to 1.51% in test [1] and 3.71% in test [2].

For `CCOc1ccc(Cl)cc1C1CCCN1` (configuration not stated), the Percent Effect in test [1] turned out to be 3.74%; in test [2], 5.67%.

As for `O=C(O)c1ccc(S(=O)(=O)Nc2ccc(Cl)c(F)c2)c(F)c1`, the values for the Percent Effect in test [1] and in test [2] were -0.533% and -14.1%, respectively.

Take `COc1cc(C)c(S(=O)(=O)NCc2cccnc2N(C)C)c(C)c1`: the figures for the Percent Effect in test [1] and in test [2] were 2.73% and -18.1%, respectively.

On to `CN(C)C(=O)N1C[C@H](Oc2ccccn2)[C@H]2OCCC[C@H]21`, for which the Percent Effect in test [1] was 2.67%; in test [2], -3.38%.

For the molecule `COCCn1ccc(=O)c(OCC(=O)Nc2cccc(C(C)=O)c2)c1C`, the figures for the Percent Effect in test [1] and in test [2] were -4.27% and -43.8%, respectively.

Turning to `Cc1ccc(CN2CCc3ncc(CNS(C)(=O)=O)n3CC2)o1`, the results for the Percent Effect in test [1] and in test [2] were 1% and -24.4%, respectively.

Consider `CNc1nc(C)c(C(=O)N2CCCCC2CN2CCCCCC2)s1` (configuration not stated), for which the values for the Percent Effect in test [1] and in test [2] were 1.75% and 1.34%, respectively.

Take `Cc1ccc(C(=O)NCCS(C)(=O)=O)c(=O)[nH]1`: the Percent Effect in test [1] was -3.5%; in test [2] it was -4.7%.

In the case of `CN(C)c1cc2c(nn1)CCN(C(=O)C1CCc3ccccc31)C2` (configuration not stated), the Percent Effect in test [1] was determined as 5.85%; in test [2] it was 5.96%.

For `c1cc(C2CCCN2Cc2nnnn2C2CC2)cs1` (configuration not stated), the Percent Effect in test [1] is -4.43%; in test [2], 5.22%.

Take `CC1(C)CC(N2Cc3nc(N4CCOCC4)ncc3C2=O)CC(C)(C)N1`: the Percent Effect in test [1] is -4.82%; in test [2], -59.4%.

With `Cc1cnn(CC2CCCN2C(=O)CCc2c(C)noc2Cl)c1` (configuration not stated), the Percent Effect in test [1] is 2.73%; in test [2] it was -4.86%.

In the case of `OC(CN(Cc1ccccc1)Cc1ccncc1)c1cccs1` (configuration not stated), the Percent Effect was -1.23% in test [1] and 4.51% in test [2].

In the case of `O=C(Cc1ccsc1)N1CCC(n2nc(-c3ccco3)ccc2=O)CC1`, the Percent Effect in test [1] was -0.938%; in test [2], 18.8%.

Regarding `Cc1cc(=O)[nH]c(SCC(=O)N(C)CC2Cc3ccccc3CN2C)n1` (configuration not stated), the figures for the Percent Effect in test [1] and in test [2] were 1.96% and 5.78%, respectively.

With `CCCNC(=O)NC(=O)CN(CC(C)O)c1ccccc1` (configuration not stated), the Percent Effect worked out at 1.53% in test [1] and 20.6% in test [2].

For the molecule `Cc1ccc(NS(=O)(=O)CC2=NC(=O)n3cccc3C2=O)cc1`, the Percent Effect in test [1] was -1.02%; in test [2] it was -73.8%.

Turning to `Cc1nc(C(C)(C)NC(=O)Nc2ccccc2)no1`, the Percent Effect in test [1] is 0.805%; in test [2] it was -0.789%.
